From PubChem BioAssay (EPA / NIEHS)
Activity calls are given as the source filed them. Rule for the calls: active = hit-call score of the fitted dose curve at least 0.9, where 1 is the maximum; inactive = score below 0.9.

Experiment: ATG_EGR_CIS: Attagene CIS-FACTORIAL HepG2 Assay for human Early Growth Response 1 (EGR1) (AID 2282938)
Settings: HepG2 Attagene CIS-FACTORIAL EGR reporter mRNA; actives raise or lower the signal
Experimental: ATG_CIS is a cell-based, multiplexed-readout assay that uses HepG2, a human liver cell line, with measurements taken at 24 hours after chemical dosing in a 24-well plate.ATG_EGR_CIS is one of 52 assay component(s) measured or calculated from the ATG_CIS assay. It is designed to make measurements of mRNA induction, a form of inducible reporter, as detected with fluorescence intensity signals by Reverse transcription polymerase chain reaction (RT-PCR) and Capillary electrophoresis technology.Data from the assay component ATG_EGR_CIS was analyzed into 1 assay endpoint. This assay endpoint, ATG_EGR_CIS, was analyzed with bidirectional fitting relative to DMSO as the negative control and baseline of activity. Using a type of inducible reporter, measures of mRNA for gain or loss-of-signal activity can be used to understand the reporter gene at the transcription factor-level as they relate to the gene EGR1. Furthermore, this assay endpoint can be referred to as a primary readout, because this assay has produced multiple assay endpoints where this one serves a reporter gene function. To generalize the intended target to other relatable targets, this assay endpoint is annotated to the dna binding intended target family, where the subfamily is zinc finger.
Human liver HepG2 cells are transiently transfected with multiple reporter transcription units (MRTUs) in 6-well plates using FuGene 6 reagent (Roche; 3 ml FuGene/1 mg DNA). The MRTU constructs are regulated by a cis-regulating element (promoter). […] A major difference between the CIS and TRANS system is that in CIS activities of endogenous TFs are measured, whereas the TRANS assay evaluates changes in activities of exogenous, chimeric NR-Gal4 proteins. […] At the end of 24 hour incubation, total RNA was isolated using TriZol reagent (Invitrogen). The isolated RNA is then reverse-transcribed using oligo(dT) primer and Mo-MLV reverse transcriptase (Invitrogen) with DNAse I (Ambion) treatment for 30 min. The one-tenth of the produced cDNA was amplified by PCR using Taq DNA polymerase (Invitrogen) and two reporter sequence-specific primers. The PCR products were fluorescently labeled by primer extension with 6-arboxyfluorescein (6-FAM) 5'-labeled reporter sequence-specific primer (2 min at 95 C, 20 s at 68 C and 10 min at 72 C) and these products were digested with 5U of HpaI (New England Biolabs) for 2h at 37 C. The fragments were purified using Qiaquick PCR columns (Qiagen), analyzed on an ABI 3130xL genetic analyzer (Applied Biosystems) with peak positions identified by using a set of X-rhodamine (ROX)-labeled MapMarker1000 molecular weight standards (BioVentures). The raw capillary electrophoresis data was processed using Attagraph software (Attagene).

| Structure (SMILES) | outcome | AC50 |
| --- | --- | --- |
| CC(C)(C)N | inactive |  |
| [Cl][Eu]([Cl])[Cl] | inactive |  |
| CC(C)=CCl | inactive |  |
| C=CC(=O)OCCCCCCOC(=O)C=C |  | 66.6 µM (active) |
| CCC(C)C(=O)OC (stereo not given) | inactive |  |
| CC(=O)OCC=C(C)C | inactive |  |
| O=C1CCCCCCCCCCCN1 | inactive |  |
| CCOB(OCC)OCC | inactive |  |
| CC(C=O)c1ccccc1 (stereo not given) | inactive |  |
| CCCCOC(=O)C(C)CC (stereo not given) | inactive |  |
| CC1=CCC2CC1C2(C)C (stereo not given) | inactive |  |
| Fc1ccc(Br)cc1 | inactive |  |
| CCCCCCCO | inactive |  |
| C=CCNCC=C | inactive |  |
| COCC(=O)O | inactive |  |
| O=c1c(O)c(-c2ccc(O)cc2O)oc2cc(O)cc(O)c12 | inactive |  |
| O=C(OCCc1ccccc1)c1ccccc1 | inactive |  |
| NNS(=O)(=O)c1ccc(Oc2ccc(S(=O)(=O)NN)cc2)cc1 | inactive |  |
| CC(=O)CC(=O)Nc1ccccc1C | inactive |  |
| CC(C)[N+](C)(CCOC(=O)C1c2ccccc2Oc2ccccc21)C(C)C | inactive |  |

| Structure (SMILES) | outcome | AC50 |
| --- | --- | --- |
| CCc1cccc(C)c1N | inactive |  |
| CC(C)(CO)COC(=O)C(C)(C)CO | inactive |  |
| CCCCCCCC(=O)OCC(COC(=O)CCCCCCC)OC(=O)CCCCCCC | inactive |  |
| c1ccc2c(c1)[nH]c1ccccc12 | inactive |  |
| C=C(C)C(=O)OCC(O)COc1ccc(C(C)(C)c2ccc(OCC(O)COC(=O)C(=C)C)cc2)cc1 (stereo not given) |  | 39.8 µM (active) |
| Cc1cc(=O)[nH]c(=O)[nH]1 | inactive |  |
| CC(C)CCOCc1ccccc1 | inactive |  |
| O=C(O)c1cc(O)c2ccccc2c1O | inactive |  |
| C=CC(=O)O[C@H]1C[C@@H]2CC[C@@]1(C)C2(C)C |  | 100 µM (active) |
| Nc1ncnc2nc[nH]c12 | inactive |  |
| CCCCOCCOC(=O)COc1ccc(Cl)cc1Cl | inactive |  |
| Cc1ccc(S(=O)(=O)N=C=O)cc1 | inactive |  |
| CC(=O)C(C)C | inactive |  |
| Cc1c(Cl)cccc1Cl | inactive |  |
| CC(=O)/C=C/C1C(C)=CCCC1(C)C (stereo not given) | inactive |  |
| C=CCCCCCCCCOC(C)=O | inactive |  |
| COc1ccc(C(=O)/C(Br)=C\C(=O)O)cc1 |  | 68 µM (active) |
| O=C(O)C1CCC(C(=O)O)CC1 (stereo not given) | inactive |  |
| CCCCOCCOCCOC(C)=O | inactive |  |
| C=CC(=O)OCC(C)OCC(C)OCC(C)OC(=O)C=C (stereo not given) |  | 79.7 µM (active) |
